Wnt bcat act: Wnt/beta-catenin pathway activators, primary screen, cell-based, plate reader, single point; Wnt/beta-catenin reporter cell assay, activator; activation, % at 9.35 µM; 300,000 compounds, 1.2% hits; AID 743398, 2014; in the data active = activation above about 30%, passing the limit was not always enough;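 note: 0% = neutral control wells and 100% = positive control wells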
Glyco luc inh: increase of ERlucT glycosylation luciferase signal, primary screen, N-linked glycosylation inhibitor project, D54 ERlucT cells, luminescence, set 2 | D54 ERlucT glycosylation luciferase reporter, 24 h; percent of 100 nM tunicamycin response | reporter increase, % at 12.5 µM | 360,000 compounds, 0.23% hits;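 active = mean luciferase reporter signal, scaled so untreated is 0 and the glycosylation-blocking control 100, at or above a set limit in every replicate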;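 note: luciferase carries N-glycosylation sites so blocking glycosylation raises the light; 0% = median of neutral control wells and 100% = median of 100 nM tunicamycin wells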
MITF act: activators of MITF-driven TRPM1 promoter reporter, primary screen, cell-based, SK-MEL-5, luciferase, single point; SK-MEL-5 TRPM1-promoter luciferase, 24 h; % of positive control, neutral wells = 0; activation, % at 12.5 µM; 300,000 compounds, 0.75% hits; AID 588334, 2011;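 active = mean activation of at least 80% with every replicate also reaching 80%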;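 note: 0% = neutral control wells and 100% = parthenolide positive control wells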
PfHsp90 set2: growth inhibition of PfHsp90-expressing yeast, primary screen, antimalarial PfHsp90 inhibitor project, S. cerevisiae, BacTiter-Glo luminescence, single point, set 2 | BacTiter-Glo ATP, 48 h; yeast lacking PDR1 and PDR3 efflux regulators | inhibition, % at 9.4 µM | 310,000 compounds, 0.32% hits | AID 504621, 2011;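 active = every replicate shows inhibition above about 80%, whatever the replicate mean, limit read from the data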;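 note: 0% = DMSO neutral controls and 100% = 20 µM radicicol positive controls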
Vif imaging: HIV Vif self-association inhibitors, primary screen, imaging, HEK293T, single point; HEK293T cells, Vif self-association by quenched fluorescence, 24 h; inhibition, % at 7.49 µM; 340,000 compounds, 0.35% hits; AID 602346, 2012; in the data active = inhibition above about 50%, passing the limit was not always enough
esBAF inh: Bmi1 luciferase reporter increase in mESCs, primary screen, esBAF inhibitor project, mouse ES cells, Bmi1 luciferase knock-in, single point. reporter increase, % at 12.5 µM. 24 h; 100% = twice the neutral-well signal. 350,000 compounds, 2% hits; in the data active = activation above about 40%;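 note: 0% = median of the plate's neutral control wells and 100% = double that signal; a rise in the Bmi1 reporter signal indicates esBAF inhibition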
Starred values were filed as active, the others as inactive. This is a sample that favours compounds with a hit; in the whole collection about 3% have one here.

How did O=C(Nc1nccs1)c1ccc(CSc2ccccc2)o1 do in these assays?
Wnt bcat act: 38*; Glyco luc inh: -2; MITF act: inconclusive; PfHsp90 set2: -10; esBAF inh: 39

Results for O=C(Cc1ccc(Cl)c(Cl)c1)OCC(=O)c1ccc[nH]1 ?
Glyco luc inh: 0; MITF act: 6; PfHsp90 set2: -1; Vif imaging: 23; esBAF inh: -5

Results for Cc1cc(C=O)c(C)n1-c1ccc(Cl)c(C(=O)O)c1 ?
Wnt bcat act: -5; Glyco luc inh: 0; MITF act: 13; PfHsp90 set2: -13; Vif imaging: -2

Results for O=C1OC(c2ccccc2)(c2cc(Br)c(O)c(Br)c2)c2ccccc21 (stereo not drawn) ?
Wnt bcat act: -8; Glyco luc inh: -1; MITF act: 6; PfHsp90 set2: 115*; Vif imaging: 17; esBAF inh: 2

Results for CCCCCCc1cc2cc(-c3nnc(-c4ccccc4OC)o3)c(=O)oc2cc1O ?
Wnt bcat act: -4; Glyco luc inh: -4; MITF act: 5; PfHsp90 set2: 10; Vif imaging: 70*; esBAF inh: -1

Results for Cc1ccc(F)cc1NC(=O)CCc1c(C)nn(-c2ccc(N3CCCCC3)nn2)c1C ?
Wnt bcat act: 8; Glyco luc inh: 0; MITF act: 48; PfHsp90 set2: -20; Vif imaging: inconclusive; esBAF inh: 65*

How did Cc1cc(NC(=O)c2cnn3c(C(F)(F)F)cc(-c4ccccc4)nc23)no1 do in these assays?
Wnt bcat act: 0; Glyco luc inh: 6; MITF act: 5; PfHsp90 set2: -2; Vif imaging: 0; esBAF inh: -3

Results for Cc1nn(C)cc1/C=N/NC(=S)Nc1ccccc1 ?
Wnt bcat act: 40*; Glyco luc inh: -5; PfHsp90 set2: 12; Vif imaging: -2; esBAF inh: 69*

What do the screens show for `c1ccc(C2Nc3ccccc3-c3nc4ccccc4n32)cc1` (stereo not drawn)?
Wnt bcat act: 37*; Glyco luc inh: 2; Vif imaging: 0; esBAF inh: 45*

How did COc1cccc2cc(-c3cn4ccc(C)cc4n3)c(=O)oc12 do in these assays?
Glyco luc inh: 0; MITF act: 73; PfHsp90 set2: 9; Vif imaging: 0; esBAF inh: 105*

How did CCCNC(=O)c1cc(Cl)c(NC(=O)C2=CSCCO2)cc1OC do in these assays?
Wnt bcat act: 20; Glyco luc inh: 3; MITF act: 80; PfHsp90 set2: -15; Vif imaging: -6; esBAF inh: 92*

What do the screens show for `CCOC(=O)[C@H]1[C@H]2COc3ccc(Cl)cc3[C@@H]2N2C(=O)CN(Cc3ccccc3)C(=O)[C@@]12C`?
Wnt bcat act: -2; Glyco luc inh: -3; MITF act: 13; PfHsp90 set2: 7; Vif imaging: -6; esBAF inh: -6

How did O=C(Cn1cnc2c(oc3ccccc32)c1=O)c1ccccc1 do in these assays?
Wnt bcat act: 49*; Glyco luc inh: 1; Vif imaging: 1; esBAF inh: 70*

How did COc1ccc(C(=O)/C(=C/c2cccs2)c2nc3ccccc3o2)cc1 do in these assays?
Wnt bcat act: 12; Glyco luc inh: -7; MITF act: 7; PfHsp90 set2: -12; esBAF inh: 21

What do the screens show for `Cc1ccc(S(=O)(=O)N(C(=O)c2ccncc2)c2ccc(OC(=O)c3ccncc3)cc2)cc1`?
Wnt bcat act: 3; Glyco luc inh: 0; MITF act: -18; PfHsp90 set2: 95*; Vif imaging: -11

What do the screens show for `CCOC(=O)CON1C(=O)C(C)(C)N(OCC(=O)OCC)C(=O)C1(C)C`?
Glyco luc inh: 3; MITF act: -2; PfHsp90 set2: -29; esBAF inh: -7

What do the screens show for `Brc1c(CSc2nc3ccccc3o2)nc2ncccn12`?
Wnt bcat act: 49*; Glyco luc inh: 0; PfHsp90 set2: 4; Vif imaging: 11; esBAF inh: 22
